# Data as given in publication PMC7862700, “An all-to-all approach to the identification of sequence-specific readers for epigenetic DNA modifications on cytosine”.
# Tests used:
# Experiment in all cases: DAPPL (digital affinity profiling via proximity ligation, sequencing); 10 mM Tris-HCl pH 7.5, 50 mM NaCl, 1 mM DTT, 4% glycerol, room temperature, 30 min; GST-TFs on glutathione beads, 16-mer random dsDNA library, 0.1% formaldehyde crosslink after washing; high values mean tight binding
# [1] = target: T1, FLI1 (Homo sapiens, UniProt Q01543 1-452); conditions: protein: recombinant; tags: N-terminal GST; dsDNA, one strand shown
# T1 sequence: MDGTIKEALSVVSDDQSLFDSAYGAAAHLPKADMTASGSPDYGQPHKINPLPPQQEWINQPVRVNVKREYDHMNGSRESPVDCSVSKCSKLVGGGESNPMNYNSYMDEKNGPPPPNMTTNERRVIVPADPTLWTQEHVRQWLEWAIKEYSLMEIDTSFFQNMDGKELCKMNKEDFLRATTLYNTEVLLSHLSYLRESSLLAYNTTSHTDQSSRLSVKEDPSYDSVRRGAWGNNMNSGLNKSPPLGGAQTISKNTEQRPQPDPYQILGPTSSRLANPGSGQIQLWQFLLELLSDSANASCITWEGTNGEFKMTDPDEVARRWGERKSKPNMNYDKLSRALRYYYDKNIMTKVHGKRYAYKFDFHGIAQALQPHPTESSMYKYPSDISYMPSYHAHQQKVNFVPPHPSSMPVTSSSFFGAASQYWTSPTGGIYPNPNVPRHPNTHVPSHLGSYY
# In short: (§1)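 A tag-only sample was pooled with DNA-barcoded human transcription factors that had been expressed in yeast as GST fusions and captured on glutathione beads. The pools were incubated for 30 min at room temperature with 200 nmole of a random double-stranded 16-mer DNA library in Tris/NaCl/DTT/glycerol buffer, then washed, crosslinked with 0.1% formaldehyde, proximity-ligated (BsaI/T4 ligase, 1 h, 37 °C), PCR-amplified and sequenced on an Illumina NextSeq500. Binding signal is each hexamer's read frequency for a factor divided by its frequency for the tag-only sample.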
# [2] = target: T2, ELK1 (Homo sapiens, UniProt P19419 1-428); conditions: protein: recombinant; tags: N-terminal GST; dsDNA, one strand shown
# T2 sequence: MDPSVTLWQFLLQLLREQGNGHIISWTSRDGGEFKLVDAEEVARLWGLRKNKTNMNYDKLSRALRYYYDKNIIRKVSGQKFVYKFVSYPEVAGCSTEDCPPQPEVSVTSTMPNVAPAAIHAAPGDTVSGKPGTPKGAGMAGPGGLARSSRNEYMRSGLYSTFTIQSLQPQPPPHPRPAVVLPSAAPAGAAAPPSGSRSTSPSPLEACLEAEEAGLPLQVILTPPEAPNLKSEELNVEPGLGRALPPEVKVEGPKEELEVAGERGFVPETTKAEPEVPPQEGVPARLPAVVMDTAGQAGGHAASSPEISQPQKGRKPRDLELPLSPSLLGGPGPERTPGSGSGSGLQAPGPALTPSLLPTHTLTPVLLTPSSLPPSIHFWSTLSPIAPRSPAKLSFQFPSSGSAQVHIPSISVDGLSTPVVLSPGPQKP
# In short: as §1
# [3] = target: T3, GABPA (Homo sapiens, UniProt Q06546 1-454); conditions: protein: recombinant; tags: N-terminal GST; dsDNA, one strand shown
# T3 sequence: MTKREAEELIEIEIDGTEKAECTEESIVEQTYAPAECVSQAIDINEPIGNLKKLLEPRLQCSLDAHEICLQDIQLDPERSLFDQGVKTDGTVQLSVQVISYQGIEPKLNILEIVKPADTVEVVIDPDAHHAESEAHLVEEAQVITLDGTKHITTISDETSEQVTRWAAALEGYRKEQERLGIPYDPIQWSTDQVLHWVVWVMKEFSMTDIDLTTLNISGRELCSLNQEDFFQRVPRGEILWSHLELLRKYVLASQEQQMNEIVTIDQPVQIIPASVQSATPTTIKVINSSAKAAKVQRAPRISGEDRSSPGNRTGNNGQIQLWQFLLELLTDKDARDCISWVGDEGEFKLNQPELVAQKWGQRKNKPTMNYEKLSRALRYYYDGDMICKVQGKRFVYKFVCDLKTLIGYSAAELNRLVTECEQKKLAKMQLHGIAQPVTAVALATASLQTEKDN
# In short: as §1
# [4] = target: T4, ERG (Homo sapiens, UniProt P11308 1-479); conditions: protein: recombinant; tags: N-terminal GST; dsDNA, one strand shown
# T4 sequence: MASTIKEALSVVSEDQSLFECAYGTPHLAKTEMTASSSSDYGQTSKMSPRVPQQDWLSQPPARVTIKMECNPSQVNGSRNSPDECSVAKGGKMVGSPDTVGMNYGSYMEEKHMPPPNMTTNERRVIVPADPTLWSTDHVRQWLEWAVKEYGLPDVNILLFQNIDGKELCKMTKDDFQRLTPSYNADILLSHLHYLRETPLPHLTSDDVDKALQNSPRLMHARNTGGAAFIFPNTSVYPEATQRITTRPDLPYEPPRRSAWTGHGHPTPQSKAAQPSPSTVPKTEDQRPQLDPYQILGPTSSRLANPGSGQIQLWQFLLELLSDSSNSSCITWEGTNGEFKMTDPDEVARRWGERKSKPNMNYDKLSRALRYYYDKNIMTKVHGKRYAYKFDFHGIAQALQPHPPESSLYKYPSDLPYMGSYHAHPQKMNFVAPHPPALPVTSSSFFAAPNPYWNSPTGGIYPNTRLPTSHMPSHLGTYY
# In short: as §1
# [5] = target: ELF1 (Homo sapiens, UniProt P32519 1-619); conditions: protein: recombinant; tags: N-terminal GST; dsDNA, one strand shown
# In short: as §1
# [6] = target: T5, EHF (Homo sapiens, UniProt Q9NZC4 1-300); conditions: protein: recombinant; tags: N-terminal GST; dsDNA, one strand shown
# T5 sequence: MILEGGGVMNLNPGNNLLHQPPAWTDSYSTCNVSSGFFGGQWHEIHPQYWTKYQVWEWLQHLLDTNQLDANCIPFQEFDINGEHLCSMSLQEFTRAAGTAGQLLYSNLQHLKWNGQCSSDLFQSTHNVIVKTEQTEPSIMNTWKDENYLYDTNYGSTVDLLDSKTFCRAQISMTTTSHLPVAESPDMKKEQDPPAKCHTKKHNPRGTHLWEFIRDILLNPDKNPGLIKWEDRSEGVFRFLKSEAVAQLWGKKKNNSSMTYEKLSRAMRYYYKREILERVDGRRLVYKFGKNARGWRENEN
# In short: as §1
# [7] = target: SPI1 (Homo sapiens, UniProt P17947 1-270); conditions: protein: recombinant; tags: N-terminal GST; dsDNA, one strand shown
# In short: as §1
# [8] = target: SPIB (Homo sapiens, UniProt Q01892 1-262); conditions: protein: recombinant; tags: N-terminal GST; dsDNA, one strand shown
# In short: as §1
# [9] = target: T6, ELK3 (Homo sapiens, UniProt P41970 1-407); conditions: protein: recombinant; tags: N-terminal GST; dsDNA, one strand shown
# T6 sequence: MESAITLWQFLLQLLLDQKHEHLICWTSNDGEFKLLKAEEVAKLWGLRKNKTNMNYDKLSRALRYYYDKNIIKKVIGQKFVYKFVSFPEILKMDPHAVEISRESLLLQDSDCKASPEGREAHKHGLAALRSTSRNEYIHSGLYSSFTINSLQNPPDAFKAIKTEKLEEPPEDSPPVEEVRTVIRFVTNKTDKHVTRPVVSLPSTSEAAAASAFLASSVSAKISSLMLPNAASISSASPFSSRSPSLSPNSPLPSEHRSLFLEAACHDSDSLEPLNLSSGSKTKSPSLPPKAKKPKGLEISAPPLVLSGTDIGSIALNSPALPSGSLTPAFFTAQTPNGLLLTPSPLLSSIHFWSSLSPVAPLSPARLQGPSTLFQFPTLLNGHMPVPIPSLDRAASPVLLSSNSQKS
# In short: as §1
# [10] = target: T7, FEV (Homo sapiens, UniProt Q99581 1-238); conditions: protein: recombinant; tags: N-terminal GST; dsDNA, one strand shown
# T7 sequence: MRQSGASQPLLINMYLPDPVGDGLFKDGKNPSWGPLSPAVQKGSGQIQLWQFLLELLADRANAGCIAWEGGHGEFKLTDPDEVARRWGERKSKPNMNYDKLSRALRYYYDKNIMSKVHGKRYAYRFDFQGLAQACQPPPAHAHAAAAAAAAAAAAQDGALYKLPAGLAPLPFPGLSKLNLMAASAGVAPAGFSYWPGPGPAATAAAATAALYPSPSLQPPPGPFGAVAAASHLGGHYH
# In short: as §1
# [11] = target: ETV5 (Homo sapiens, UniProt P41161 1-510); conditions: protein: recombinant; tags: N-terminal GST; dsDNA, one strand shown
# In short: as §1
# [12] = target: HSF1 (Homo sapiens, UniProt Q00613 1-529); conditions: protein: recombinant; tags: N-terminal GST; chain copies: 3; dsDNA, one strand shown
# In short: as §1
# [13] = target: T8, SPIC (Homo sapiens, UniProt Q8N5J4 1-248); conditions: protein: recombinant; tags: N-terminal GST; dsDNA, one strand shown
# T8 sequence: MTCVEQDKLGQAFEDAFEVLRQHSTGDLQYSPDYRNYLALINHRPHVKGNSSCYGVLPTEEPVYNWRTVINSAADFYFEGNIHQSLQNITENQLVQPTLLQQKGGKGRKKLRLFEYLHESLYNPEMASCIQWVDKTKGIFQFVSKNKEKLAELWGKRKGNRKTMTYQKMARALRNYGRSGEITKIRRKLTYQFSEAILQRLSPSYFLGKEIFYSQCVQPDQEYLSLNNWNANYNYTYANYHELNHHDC
# In short: as §1
# [14] = target: ELF4 (Homo sapiens, UniProt Q99607 1-663); conditions: protein: recombinant; tags: N-terminal GST; dsDNA, one strand shown
# In short: as §1
# [15] = target: T9, ELK4 (Homo sapiens, UniProt P28324-2 1-405); conditions: protein: recombinant; tags: N-terminal GST; dsDNA, one strand shown
# T9 sequence: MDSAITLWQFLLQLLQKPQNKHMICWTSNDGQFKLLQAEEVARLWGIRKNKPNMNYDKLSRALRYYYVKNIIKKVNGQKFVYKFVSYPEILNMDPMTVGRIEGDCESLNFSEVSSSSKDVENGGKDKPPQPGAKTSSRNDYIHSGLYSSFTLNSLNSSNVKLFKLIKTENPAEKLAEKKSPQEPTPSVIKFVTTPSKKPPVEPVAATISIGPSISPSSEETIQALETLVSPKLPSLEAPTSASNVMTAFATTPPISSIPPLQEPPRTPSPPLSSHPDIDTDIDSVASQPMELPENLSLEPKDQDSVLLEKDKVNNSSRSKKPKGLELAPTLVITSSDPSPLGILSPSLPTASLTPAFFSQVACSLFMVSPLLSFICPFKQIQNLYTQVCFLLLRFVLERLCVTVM
# In short: as §1
# [16] = target: T10, ETV2 (Homo sapiens, UniProt O00321 1-342); conditions: protein: recombinant; tags: N-terminal GST; dsDNA, one strand shown
# T10 sequence: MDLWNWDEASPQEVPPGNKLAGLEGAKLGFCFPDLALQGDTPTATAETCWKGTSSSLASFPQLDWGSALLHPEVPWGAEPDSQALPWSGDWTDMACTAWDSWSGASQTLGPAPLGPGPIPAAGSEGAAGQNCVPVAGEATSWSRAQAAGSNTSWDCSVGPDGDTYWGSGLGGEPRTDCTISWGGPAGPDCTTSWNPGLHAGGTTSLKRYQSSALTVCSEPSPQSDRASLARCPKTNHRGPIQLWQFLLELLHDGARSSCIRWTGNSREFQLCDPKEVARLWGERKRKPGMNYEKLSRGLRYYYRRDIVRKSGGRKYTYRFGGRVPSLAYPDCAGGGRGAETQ
# In short: as §1
# [17] = target: T11, ELF3 (Homo sapiens, UniProt P78545 1-371); conditions: protein: recombinant; tags: N-terminal GST; dsDNA, one strand shown
# T11 sequence: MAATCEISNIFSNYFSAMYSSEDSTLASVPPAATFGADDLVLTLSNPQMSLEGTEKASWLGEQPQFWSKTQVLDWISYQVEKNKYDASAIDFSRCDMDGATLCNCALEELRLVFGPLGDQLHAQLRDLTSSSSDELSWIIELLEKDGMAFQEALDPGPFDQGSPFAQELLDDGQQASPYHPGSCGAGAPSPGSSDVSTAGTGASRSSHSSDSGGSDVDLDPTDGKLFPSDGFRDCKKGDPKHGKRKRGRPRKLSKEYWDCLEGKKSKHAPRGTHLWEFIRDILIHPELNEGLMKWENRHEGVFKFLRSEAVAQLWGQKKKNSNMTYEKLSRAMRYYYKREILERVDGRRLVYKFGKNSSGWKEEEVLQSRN
# In short: as §1
# [18] = target: CRX (Homo sapiens, UniProt O43186 1-299); conditions: protein: recombinant; tags: N-terminal GST; dsDNA, one strand shown
# In short: as §1
# [19] = target: ETV1 (Homo sapiens, UniProt P50549 1-477); conditions: protein: recombinant; tags: N-terminal GST; dsDNA, one strand shown
# In short: as §1
# Chain of HSF1 (Q00613 whole entry): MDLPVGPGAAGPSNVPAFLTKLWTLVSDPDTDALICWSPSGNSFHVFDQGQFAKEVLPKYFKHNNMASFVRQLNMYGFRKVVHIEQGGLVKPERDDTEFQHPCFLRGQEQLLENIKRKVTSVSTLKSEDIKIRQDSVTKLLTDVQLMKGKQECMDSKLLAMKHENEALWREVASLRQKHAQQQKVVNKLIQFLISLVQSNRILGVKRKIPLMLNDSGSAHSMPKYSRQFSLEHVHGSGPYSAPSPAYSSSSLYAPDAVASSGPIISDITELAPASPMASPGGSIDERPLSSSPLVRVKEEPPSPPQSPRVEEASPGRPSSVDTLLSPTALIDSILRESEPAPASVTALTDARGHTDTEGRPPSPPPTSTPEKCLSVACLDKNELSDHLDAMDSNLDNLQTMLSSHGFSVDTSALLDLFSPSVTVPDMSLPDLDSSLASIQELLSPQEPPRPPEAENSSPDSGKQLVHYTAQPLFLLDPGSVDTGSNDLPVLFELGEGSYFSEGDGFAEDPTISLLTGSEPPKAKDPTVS
# Chain of SPIB (Q01892 whole entry): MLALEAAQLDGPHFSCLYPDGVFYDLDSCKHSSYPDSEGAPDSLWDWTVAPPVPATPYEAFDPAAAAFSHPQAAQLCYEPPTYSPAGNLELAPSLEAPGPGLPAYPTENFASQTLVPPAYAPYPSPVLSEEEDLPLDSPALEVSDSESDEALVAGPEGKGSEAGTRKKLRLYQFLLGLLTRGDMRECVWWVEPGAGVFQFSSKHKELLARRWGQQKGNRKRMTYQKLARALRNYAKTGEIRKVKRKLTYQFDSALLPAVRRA
# Chain of ELF1 (P32519 whole entry): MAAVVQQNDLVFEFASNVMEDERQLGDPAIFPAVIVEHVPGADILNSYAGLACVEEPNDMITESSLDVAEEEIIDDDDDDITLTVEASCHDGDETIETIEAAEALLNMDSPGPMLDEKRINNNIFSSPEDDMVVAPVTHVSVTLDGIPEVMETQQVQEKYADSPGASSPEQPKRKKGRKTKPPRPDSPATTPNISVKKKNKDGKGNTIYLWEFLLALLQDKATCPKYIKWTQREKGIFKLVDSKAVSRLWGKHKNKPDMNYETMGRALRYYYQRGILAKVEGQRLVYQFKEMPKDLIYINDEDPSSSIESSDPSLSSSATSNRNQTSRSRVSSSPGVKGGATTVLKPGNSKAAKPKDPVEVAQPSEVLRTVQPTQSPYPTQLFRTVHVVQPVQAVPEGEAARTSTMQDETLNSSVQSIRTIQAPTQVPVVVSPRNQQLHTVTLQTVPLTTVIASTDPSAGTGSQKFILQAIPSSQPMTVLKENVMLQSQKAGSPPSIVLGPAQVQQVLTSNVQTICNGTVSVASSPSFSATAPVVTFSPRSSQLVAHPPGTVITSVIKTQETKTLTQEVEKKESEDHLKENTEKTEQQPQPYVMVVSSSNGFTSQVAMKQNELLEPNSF
# Chain of CRX (O43186 whole entry): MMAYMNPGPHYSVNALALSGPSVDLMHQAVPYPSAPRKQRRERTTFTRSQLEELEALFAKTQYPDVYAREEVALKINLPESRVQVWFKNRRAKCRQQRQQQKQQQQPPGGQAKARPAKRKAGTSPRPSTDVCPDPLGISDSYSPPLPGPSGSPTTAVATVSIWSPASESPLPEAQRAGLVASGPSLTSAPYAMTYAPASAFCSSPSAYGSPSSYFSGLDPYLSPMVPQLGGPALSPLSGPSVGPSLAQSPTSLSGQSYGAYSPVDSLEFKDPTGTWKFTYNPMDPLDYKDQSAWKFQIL
# Chain of ETV1 (P50549 whole entry): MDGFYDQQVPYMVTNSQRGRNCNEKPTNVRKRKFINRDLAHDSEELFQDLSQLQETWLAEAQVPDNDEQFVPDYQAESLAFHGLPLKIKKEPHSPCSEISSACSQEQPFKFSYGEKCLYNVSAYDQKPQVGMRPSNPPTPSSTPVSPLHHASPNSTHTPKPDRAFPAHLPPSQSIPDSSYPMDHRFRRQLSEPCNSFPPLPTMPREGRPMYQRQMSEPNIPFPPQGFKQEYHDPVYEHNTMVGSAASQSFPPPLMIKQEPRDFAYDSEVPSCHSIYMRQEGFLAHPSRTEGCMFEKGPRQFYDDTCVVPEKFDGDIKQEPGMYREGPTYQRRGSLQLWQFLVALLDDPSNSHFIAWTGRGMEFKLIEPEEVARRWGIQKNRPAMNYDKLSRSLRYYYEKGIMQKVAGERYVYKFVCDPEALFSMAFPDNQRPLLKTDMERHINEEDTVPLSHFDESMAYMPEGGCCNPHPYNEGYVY
# Chain of ELF4 (Q99607 whole entry): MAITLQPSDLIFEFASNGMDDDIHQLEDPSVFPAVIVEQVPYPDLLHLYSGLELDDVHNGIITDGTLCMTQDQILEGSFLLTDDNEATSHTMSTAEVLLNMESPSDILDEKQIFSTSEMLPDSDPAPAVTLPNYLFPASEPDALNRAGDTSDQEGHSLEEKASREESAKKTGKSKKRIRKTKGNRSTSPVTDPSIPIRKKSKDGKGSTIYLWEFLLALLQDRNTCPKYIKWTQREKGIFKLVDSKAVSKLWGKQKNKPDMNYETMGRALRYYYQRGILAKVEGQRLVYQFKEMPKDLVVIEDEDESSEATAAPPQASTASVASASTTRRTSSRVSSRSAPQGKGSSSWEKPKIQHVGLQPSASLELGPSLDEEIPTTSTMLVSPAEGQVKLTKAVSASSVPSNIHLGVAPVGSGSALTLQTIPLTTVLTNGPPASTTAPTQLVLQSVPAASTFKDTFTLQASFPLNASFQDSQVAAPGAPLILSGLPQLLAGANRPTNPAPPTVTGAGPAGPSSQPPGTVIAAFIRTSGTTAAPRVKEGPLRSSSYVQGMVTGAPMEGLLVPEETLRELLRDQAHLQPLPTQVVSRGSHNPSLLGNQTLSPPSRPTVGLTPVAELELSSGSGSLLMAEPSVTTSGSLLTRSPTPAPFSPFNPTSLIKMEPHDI
# Chain of ETV5 (P41161 whole entry): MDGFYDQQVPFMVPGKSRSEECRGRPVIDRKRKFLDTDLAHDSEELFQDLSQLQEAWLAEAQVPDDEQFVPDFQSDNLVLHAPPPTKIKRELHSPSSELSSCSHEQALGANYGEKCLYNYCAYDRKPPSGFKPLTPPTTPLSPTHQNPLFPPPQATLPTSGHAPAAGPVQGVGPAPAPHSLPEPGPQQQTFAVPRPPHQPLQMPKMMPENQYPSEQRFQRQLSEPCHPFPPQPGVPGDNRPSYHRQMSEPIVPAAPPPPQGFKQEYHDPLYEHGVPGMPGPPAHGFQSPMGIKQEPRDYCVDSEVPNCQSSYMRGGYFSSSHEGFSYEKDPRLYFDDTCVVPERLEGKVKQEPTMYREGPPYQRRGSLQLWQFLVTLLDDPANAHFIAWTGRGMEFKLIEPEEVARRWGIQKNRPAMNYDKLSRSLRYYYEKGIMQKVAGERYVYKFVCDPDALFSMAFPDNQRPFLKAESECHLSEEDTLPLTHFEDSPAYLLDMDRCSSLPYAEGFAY
sequence,measurement,setting,value
AAACCC,binding signal,[1],"1.26 fold enrichment (6-mer frequency, TF over GST control)"
same,binding signal,[2],"1.32 fold enrichment (6-mer frequency, TF over GST control)"
same,binding signal,[3],"1.22 fold enrichment (6-mer frequency, TF over GST control)"
same,binding signal,[4],"1.25 fold enrichment (6-mer frequency, TF over GST control)"
same,binding signal,[5],"1.32 fold enrichment (6-mer frequency, TF over GST control)"
same,binding signal,[6],"1.27 fold enrichment (6-mer frequency, TF over GST control)"
same,binding signal,[7],"1.22 fold enrichment (6-mer frequency, TF over GST control)"
same,binding signal,[8],"1.34 fold enrichment (6-mer frequency, TF over GST control)"
same,binding signal,[9],"1.36 fold enrichment (6-mer frequency, TF over GST control)"
same,binding signal,[10],"1.29 fold enrichment (6-mer frequency, TF over GST control)"
same,binding signal,[11],"1.29 fold enrichment (6-mer frequency, TF over GST control)"
same,binding signal,[12],"1.21 fold enrichment (6-mer frequency, TF over GST control)"
same,binding signal,[13],"1.2 fold enrichment (6-mer frequency, TF over GST control)"
same,binding signal,[14],"1.34 fold enrichment (6-mer frequency, TF over GST control)"
same,binding signal,[15],"1.24 fold enrichment (6-mer frequency, TF over GST control)"
same,binding signal,[16],"1.34 fold enrichment (6-mer frequency, TF over GST control)"
same,binding signal,[17],"1.42 fold enrichment (6-mer frequency, TF over GST control)"
same,binding signal,[18],"1.35 fold enrichment (6-mer frequency, TF over GST control)"
same,binding signal,[19],"1.36 fold enrichment (6-mer frequency, TF over GST control)"
